Data on 40 compounds can be found in PubChem BioAssay (Tox21).

Calls of active or inactive are those of the source. Where a call stands in place of a potency, no number is given. The call rests on the fitted dose curve; in most records, active means well fitted activation curve with a large enough effect in the repeat runs; inconclusive means weak or mixed curves; inactive means flat fitted curve, though single readings scatter.

The target of this assay is KiSS-1 receptor (Homo sapiens) (UniProt Q969F8). Kind of assay: Human kisspeptin (KISS1R) small molecule agonists, calcium flux assay in KISS1R-HEK293 cells (AID 1920064). The following applies: KISS1R-HEK293, calcium flux fluorescence, agonist; series mostly up to 76.8 µM. The source says: National Center for Advancing Translational Sciences [NCATS]
Chain of KiSS-1 receptor (Homo sapiens) (Q969F8 whole entry, looked up): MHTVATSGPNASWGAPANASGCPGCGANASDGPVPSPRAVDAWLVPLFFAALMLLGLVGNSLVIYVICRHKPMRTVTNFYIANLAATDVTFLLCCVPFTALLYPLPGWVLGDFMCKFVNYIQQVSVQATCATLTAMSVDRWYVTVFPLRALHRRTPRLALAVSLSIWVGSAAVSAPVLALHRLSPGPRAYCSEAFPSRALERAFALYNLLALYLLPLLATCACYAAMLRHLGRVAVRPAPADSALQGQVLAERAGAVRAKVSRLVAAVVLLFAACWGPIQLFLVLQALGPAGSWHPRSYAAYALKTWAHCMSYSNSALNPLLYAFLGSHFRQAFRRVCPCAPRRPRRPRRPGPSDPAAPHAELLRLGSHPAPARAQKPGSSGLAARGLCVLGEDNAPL
Division of Preclinical Innovation [DPI]
U.S. Environmental Protection Agency [EPA]
National Institutes of Environmental Health Sciences [NIEHS]
National Toxicology Program [NTP]
U.S. Food and Drug Administration [FDA]
Kisspeptin and its receptor KISS1R play key roles in mammalian reproduction due to their involvement in the onset of puberty and control of the hypothalamic-pituitary-gonadal axis such as regulates GnRH release from the hypothalamus. The kisspeptin/KISS1R system also plays a direct role in peripheral organs (including the ovary, testis, uterus, and placenta) and is implicated in reproductive diseases such as miscarriage and polycystic ovary syndrome (PCOS). Abnormal KISS1R activity is associated with abnormal puberty, infertility, endometriosis, and hormone-dependent tumors. The KISS1 receptor (KISS1R, also called GPR54), a G-protein-coupled receptor (GPCR), acts (through phospholipase C) to increase intracellular inositol trisphosphate and then release intracellular calcium stores. Cell-based KISS1R-HEK293 assay is using HEK293 cells that have been genetically engineered to express the human KISS1R, which activity can be measured by calcium signaling. A compound/drug can activate (agonist) KISS1R that can be monitored by levels of intracellular calcium.
KISS1R-HEK293 cells developed by Codex Corp contain human KISS1R gene, which was stably integrated into HEK 293 cells. The compound activation can be detected by fluorescence intensity via calcium flux assay. This cell line has been used to screen the Tox21 10K compound library to identify agonists of KISS1R.
KISS1R-Hek293 cells were dispensed at 1500 cells/4uL/well in 1536-well black wall/clear bottom plates using a multidrop dispenser. After the assay plates were incubated at a 37 C/5% CO2 incubator for 18 hours, 4 microL of Calcium Dye Solution was added to each well. The plates were incubated at 37 C for 1 hour. And then 23 nL of compounds dissolved in DMSO, positive controls, or DMSO only was transferred to the assay plate by a pin tool station. The fluorescence intensity in the plates was measured using FDSS 7000EX kinetic plate reader with a filter set of Ex/Em=480/540 for 3 min at 1 sec intervals. Each test compound was measured at 15 concentrations and in triplicates.
(Calcium flux is commonly read through the fluorescence of an indicator in the cells.)
For `O=S(=O)(c1ccc(Cl)cc1)c1cc(Cl)c(Cl)cc1Cl`, the Potency result was “inactive”.

On to `CC(C)Nc1ccc(Nc2ccccc2)cc1`, for which the Potency entry was “inactive”.

As to `CN1C(=O)CN=C(c2ccccc2)c2cc(Cl)ccc21`, the Potency entry was “inactive”.

For `CCCC[N+]1(C)CCCC1` (tested in a mixture with another compound), the Potency result is “inactive”.

Regarding `CCCCCCCCCCCCCC[P+](CCCCCC)(CCCCCC)CCCCCC`, the Potency result was “inactive”.

Consider `CC(=O)O`, for which the Potency entry was “inactive”.

On to `N#CC(Br)Br`, for which the Potency entry was “inactive”.

Consider `C=CC(=O)OC(C)(C)C`, for which the Potency entry is “inactive”.

For `CNC(=O)Oc1cccc2c1OC(C)(C)C2`, the Potency entry was “inactive”.

Take `CC[N+]1(CC)CCC(OC(=O)C(O)(c2ccccc2)c2ccccc2)C1` (stereo not given): the Potency result was “inactive”.

Turning to `CON(C)C(=O)Nc1ccc(Cl)c(Cl)c1`, the Potency result is “inactive”.

On to `C=C(C#N)CCC#N`, for which the Potency result is “inactive”.

Turning to `O=C(Nc1ccc(Br)cc1)c1cc(Br)cc(Br)c1O`, the Potency entry was “inactive”.

In the case of `COP(=S)(OC)SCN1C(=O)c2ccccc2C1=O`, the Potency entry was “inactive”.

`CCN(N=O)C(N)=O`: the Potency result is “inactive”.

`C=CCN(CC=C)C(=O)C(Cl)Cl`: the Potency entry was “inactive”.

On to `CC(Br)C(=O)O` (stereo not given), for which the Potency entry is “inactive”.

Consider `c1ccc2c(c1)sc1ccccc12`, for which the Potency result is “inactive”.

Take `[Cl-].[Cl-].[Cl-].[Fe+3]`: the Potency entry was “inactive”.

Regarding `CCC[N+]1(C)CCCCC1`, the Potency entry is “inactive”.

Take `CC1COC2(c3ccccc3Cl)c3cc(Cl)ccc3NC(=O)CN12` (stereo not given): the Potency result was “inactive”.

As for `N#CC(c1ccccc1)c1ccccc1`, the Potency result is “inactive”.

For the compound `CN1CCC(N(Cc2ccccc2)c2ccccc2)CC1`, the Potency entry is “inactive”.

Turning to `N[C@@H](Cc1ccc(N(CCCl)CCCl)cc1)C(=O)O`, the Potency entry was “inactive”.

As for `ClC1(Cl)C2(Cl)C3(Cl)C4(Cl)C(Cl)(Cl)C5(Cl)C3(Cl)C1(Cl)C5(Cl)C24Cl` (stereo not given), the Potency result was “inactive”.

As to `Cc1cc(Cl)ccc1N=CN(C)C`, the Potency entry was “inactive”.

Regarding `Clc1ccc(Cl)cc1`, the Potency entry is “inactive”.

In the case of `C[C@]12CC[C@H]3[C@@H](CC=C4C[C@@H](O)CC[C@@]43C)[C@@H]1CC[C@@H]2O`, the Potency entry was “inactive”.

Consider `Nc1cccnc1`, for which the Potency entry is “inactive”.

For `Cn1c(-c2ccccc2)cc(-c2ccccc2)[n+]1C`, the Potency result was “inactive”.

Turning to `CCN(CC)CCN1C(=O)CN=C(c2ccccc2F)c2cc(Cl)ccc21`, the Potency entry was “inactive”.

As to `CCN(CC)C(=O)/C(Cl)=C(\C)OP(=O)(OC)OC`, the Potency entry was “inactive”.

Take `COP(=S)(OC)Oc1cc(Cl)c(Cl)cc1Cl`: the Potency entry was “inactive”.

Turning to `N#CCc1ccccc1`, the Potency result was “inactive”.

In the case of `CCOP(=S)(OCC)SCCSCC`, the Potency entry was “inactive”.

Take `[CH3][Sn]([CH3])([Cl])[Cl]`: the Potency result is “inactive”.

Regarding `CC(C)NC(=O)N1CC(=O)N(c2cc(Cl)cc(Cl)c2)C1=O`, the Potency entry is “inactive”.

In the case of `ClCc1ccccc1CCl`, the Potency entry was “inactive”.

For `COc1ccc2c(c1OC)C(=O)O[C@@H]2[C@H]1c2cc3c(cc2CCN1C)OCO3`, the Potency entry is “inactive”.

Turning to `COc1cc(N)c(Cl)cc1C(=O)NC1CN2CCC1CC2` (stereo not given), the Potency result is “inactive”.
